This is an account of results in PubChem BioAssay AID602340 (Broad Institute, 2012).

Among all 330,000 compounds or so, about 2,600 (0.79%) were called active.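 How the source made its calls: active means mean ATP rescue above about 67%, or every replicate alone reaching that limit (limit read from the data, passing the limit was not always enough); inconclusive means no clear call, values can overlap the other calls; inactive means mean under the limit and some replicate under it.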 The list comes from a sample in which actives are over-represented; it also holds similar structures and randomly drawn compounds.

The nature of the assay: protection of differentiated C2C12 cells from simvastatin – single point, plate reader, primary screen (AID 602340).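 Further: myotubes were challenged with 10 µM simvastatin during compound exposure.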 The settings on record: C2C12 myotubes + simvastatin, ATP luminescence, 48 h; at 7.49 µM; stronger effect = higher value.
For `COc1cccc(-c2ccc3n(c2=O)C[C@H]2[C@H](CO)[C@@H](C(=O)O)[C@@H]3N2C(=O)c2cnccn2)c1`, the rescue of ATP level is 13.9% (inactive).

Turning to `CCn1cc(CN2CCCC(C(=O)c3cccc(C(F)(F)F)c3)C2)cn1` (stereo not given), the rescue of ATP level is -1.69% (inactive).

Turning to `COc1cccc(C(c2nnnn2-c2ccc3c(c2)OCCO3)N2CCC3(CC2)C(=O)NCN3c2ccccc2)c1OC` (stereo not given), the rescue of ATP level was -28% (inactive).

For the compound `Cc1cc(OCc2cc(C(=O)O)oc2C)c2c3c(c(=O)oc2c1)CCCC3`, the rescue of ATP level was 23.5% (inactive).

As to `COc1ccccc1CN1CCN(C(=O)Cc2ccccc2)CC1`, the rescue of ATP level is -9.85% (inactive).

For `CCN1CCN(C(=O)Cc2coc3cc(C)cc(C)c23)CC1`, the rescue of ATP level is 104% (active).

On to `COc1ccc(C(=O)CC2C(=O)N(C)C(=O)N(C)C2=O)cc1`, for which the rescue of ATP level is -12% (inactive).

Regarding `COc1ccc(C(=O)C2CN(C)CC2C(=O)c2ccc(OC)cc2)cc1` (stereo not given), the rescue of ATP level was 152% (active).

With `Cc1ccc(C2CN(C)CC2C(=O)c2ccc(F)cc2)cc1` (stereo not given), the rescue of ATP level was -5.74% (inactive).

Regarding `O=C(O)[C@H]1[C@H](CO)[C@H]2Cn3c(ccc(-c4ccccc4)c3=O)[C@@H]1N2S(=O)(=O)c1ccccc1F`, the rescue of ATP level was 21.2% (inactive).
